Whole data set: some 33,000 sequences, median “E-score (-0.5 to 0.5)” near -0.041, cut for the highest 2% near 0.37. The list comes from a sample in which the highest values are over-represented; it also holds similar and randomly drawn sequences.
biological target: T1, Ecm22 (UniProt Q05958); experiment: PBM E-score (8-mer binding enrichment) (E-score (-0.5 to 0.5)); higher = stronger / more preferred TF binding; conditions: protein concentration: 200 nM; construct: GST-full length
T1 sequence: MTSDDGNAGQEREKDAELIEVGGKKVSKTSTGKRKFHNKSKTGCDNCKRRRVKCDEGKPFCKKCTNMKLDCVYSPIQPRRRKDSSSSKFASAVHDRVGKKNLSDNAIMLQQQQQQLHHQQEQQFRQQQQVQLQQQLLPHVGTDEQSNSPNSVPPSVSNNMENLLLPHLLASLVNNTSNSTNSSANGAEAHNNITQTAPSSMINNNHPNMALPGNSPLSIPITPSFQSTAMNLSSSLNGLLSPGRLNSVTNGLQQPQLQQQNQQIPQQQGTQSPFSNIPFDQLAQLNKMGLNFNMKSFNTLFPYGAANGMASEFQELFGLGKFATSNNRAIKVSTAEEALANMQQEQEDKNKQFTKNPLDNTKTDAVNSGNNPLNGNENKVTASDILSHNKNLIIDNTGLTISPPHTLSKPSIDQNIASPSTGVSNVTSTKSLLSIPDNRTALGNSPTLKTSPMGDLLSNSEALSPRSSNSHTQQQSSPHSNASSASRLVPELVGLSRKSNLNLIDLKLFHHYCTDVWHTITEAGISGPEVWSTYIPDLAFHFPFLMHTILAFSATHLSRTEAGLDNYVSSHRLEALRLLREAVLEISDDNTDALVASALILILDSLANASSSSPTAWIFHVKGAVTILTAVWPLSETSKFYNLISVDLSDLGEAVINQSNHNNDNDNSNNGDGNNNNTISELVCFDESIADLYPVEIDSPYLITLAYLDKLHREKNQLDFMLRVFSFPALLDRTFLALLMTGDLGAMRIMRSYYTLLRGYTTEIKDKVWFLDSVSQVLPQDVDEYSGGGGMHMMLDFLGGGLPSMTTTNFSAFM
Description: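 Universal 'all 10-mer' protein binding microarrays (Agilent AMADID 015681) probed with GST-tagged S. cerevisiae TFs (full-length or DBD) made by in vitro transcription/translation (PURExpress), about 100-200 nM. Bound TF was detected with fluorescent anti-GST. Each ungapped 8-mer (which stands for itself and its reverse complement) is scored by the PBM enrichment score (E-score), a modified Wilcoxon-Mann-Whitney statistic from -0.5 to +0.5, computed with the Universal PBM Analysis Suite. Scale: above 0.35 generally sequence-specific binding.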

Sequence | PBM E-score
ATTCGTTA | 0.309
GATTCGCA | 0.227
TCATACAA | -0.115
TGAAAAAA | -0.0832
ACGAGCGT | 0.389
ACGACTCG | 0.39
GAAACGGC | 0.2
CCGACCGA | 0.203
CCCTCGTA | 0.477
ACCACCAT | -0.103
CCGGAACG | 0.445
GTTGAAAC | 0.0017
AGACGAAC | 0.295
TCCGTAGA | -0.0285
CTTGTGAA | -0.226
CCATTGGA | -0.162
CGTCGTGA | 0.117
CGTACGCA | 0.36
CCTAAGTA | 0.0729
TCTCGTAA | 0.438
TCCCTAAA | -0.00662
GCTCGCTA | 0.31

Sequence | PBM E-score
TAATCATA | -0.0103
GAACGAGA | 0.464
AAAAAGGG | -0.092
CTCTTAAC | 0.0664
ACGATCGG | 0.274
ATGTCGTA | 0.446
CAGTCTAA | 0.0425
CGGTCTGC | 0.0314
ATGTACGG | 0.365
CACCAGCA | -0.028
TGGGACCA | -0.27
AAACTGTC | -0.0481
GGAACGCA | 0.23
TGGACCCA | -0.131
AGGTACGG | 0.424
AGGGTTAA | -0.0692
GATACGAA | 0.445
ACGGAACT | 0.157
CAACGACG | 0.351
AGAGTCAG | -0.111
TGAATTAA | 0.099
GAGAGGGA | -0.212

Sequence | PBM E-score
CTTTTTCC | -0.068
GTCGCTTA | 0.37
AATCGTAG | 0.211
ACGAGTAT | 0.382
ATCCAAGC | -0.231
AAATGCGC | -0.0587
GGCCACCA | -0.161
CAGAGTCA | -0.226
CAAGACTC | -0.126
TAACGACA | 0.352
GTCTCGTA | 0.461
AGGCTGGG | -0.263
TAGATAAA | 0.057
AGATCGTG | -0.0112
ACCGTATG | 0.325
GACCCGTA | 0.24
CGTAATAA | 0.247
AGTTTAGC | -0.19
GCCTGAAA | -0.139
AGCGAGGA | 0.265
TAACCCCA | -0.181
CTCAACCC | -0.14

Sequence | PBM E-score
AAGAGCTG | -0.264
ATCATCAT | 0.0455
ATTCTCAG | -0.308
AAAGATTG | -0.286
GTGGGTCA | -0.308
CCCGTTTA | 0.433
GACGACGC | 0.145
AACTCGTG | 0.228
AGTGTTGA | -0.109
CGTTGTGC | 0.116
CGTTCCGA | 0.444
ACACGAAC | 0.237
ATAGGATC | -0.135
GTGAACTA | 0.0738
AAACGAAA | 0.449
ATCGTATG | 0.438
AAAATACG | 0.372
ACGAGGCA | 0.401
ATCGCTCC | 0.185
AAGCGTTA | 0.00424
CGTTCAAC | 0.377

— the supplement of paper PMC3334620
